# Values without a mark were called inactive. Inconclusive results are not listed. Entries that show only a call come without a potency. Calls of active or inactive are those of the source. Unless noted, the call rests on the fitted dose curve; in most records, active means well fitted curve in the direction sought with a large enough effect in the repeat runs; inconclusive means weak or mixed curves; inactive means no such curve, though single readings can be large; an effect the other way counts as inactive or inconclusive.
# Columns and labels:
# [1] = qHTS assay to identify small molecule agonists of the estrogen receptor alpha (ER-alpha) signaling pathway in the presence of an antagonist - cell viability counter screen (AID 1259386);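 further: series mostly up to about 92 µM; cells exposed to compounds for 22 h at 37 °C before the viability read; nearly all actives have a fitted effect of over 30% in size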
# Outline: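 VM7Luc4E2 cells (endogenous full-length ER-alpha, 4×ERE-luciferase) were held 5 days in phenol red-free medium with 10% charcoal-stripped FBS, plated, then given 10.0nM ICI-182,780 and compounds at 15 concentrations for 22hr at 37C; viability read by CellTiter-Fluor fluorescence.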
# [2] = target: Progesterone receptor (Homo sapiens) (UniProt P06401); assay: qHTS assay to identify small molecule agonists of the progesterone receptor (PR) signaling pathway (AID 1346784; calls by dose curve; further: nearly all actives have a fitted effect of over 30% in size)
# Outline: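 Using charcoal-stripped serum (2%) to limit endogenous steroids, PR-UAS-bla HEK 293T cells received compounds for 16 hr at 37C after 6 hr plating; beta-lactamase FRET fluorescence was recorded following 2 hr substrate loading at room temperature.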
# [3] = qHTS assay to identify small molecule antagonists of the progesterone receptor (PR) signaling pathway - cell viability counter screen (AID 1346798); further: nearly all actives have a fitted effect of over 50% in size; further: potency means the concentration at half of the fitted maximal effect
# Outline: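 ATP content as viability readout: CellTiter-Glo luminescence, 30 min room temperature, in PR-UAS-bla HEK293T cells after 16 hr compound/R5020 treatment at 37C and 5% CO2.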
# [4] = qHTS assay to identify small molecule antagonists of the TGF-beta/Smad signaling pathway - cell viability counter screen (AID 1346824); further: nearly all actives have a fitted effect of over 50% in size
# Outline: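 Cytotoxicity counter-screen run in the same wells as the beta-lactamase Smad reporter read: CellTiter-Glo luminescence after 30 min at room temperature. HEK 293T SBE-bla cells had 5 hr compound exposure at 37 C with TGF-beta1 (0.25 ng/mL stock).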
# [5] = qHTS assay to identify small molecule agonists of the TGF-beta/Smad signaling pathway - cell viability counter screen (AID 1346829); further: top concentration of the series differs between compounds; nearly all actives have a fitted effect of over 45% in size
# Outline: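 SBE-bla HEK 293T cells plated overnight, compound exposure 5 hr at 37 C. Viability read in the same wells by CellTiter-Glo luminescence after 30 min at room temperature, following the beta-lactamase read.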
# [6] = qHTS assay to identify small molecule agonists of the TGF-beta/Smad signaling pathway (AID 1346859; active means well fitted activation curve with a large enough effect in the signal ratio in the repeat runs, not every such curve was filed as active; the % refers to the signal ratio; further: series mostly up to about 77 µM)
# Outline: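 Stable Smad binding element-beta-lactamase HEK 293T cells; 5 hr compound exposure at 37 C under 5% CO2; 2 hr room-temperature substrate step; fluorescence excited at 405 nm, collected at 460 nm and 530 nm.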
# [7] = target: Thyrotropin-releasing hormone receptor (Homo sapiens) (UniProt P34981); assay: qHTS assay to identify small molecule antagonists of the thyrotropin-releasing hormone receptor (TRHR) signaling pathway (AID 1346877; active means well fitted inhibition curve with a large enough effect in the repeat runs, not every such curve was filed as active; further: series mostly up to about 51 µM)
# Outline: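 TRHR-expressing HEK293 cells were seeded, cultured 18 h at 37 °C, then loaded with calcium dye for 2 h. Compounds were pre-incubated 5 min at room temperature before 1 nM TRH (final) was added, and kinetic fluorescence was recorded for 3 min.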
# [8] = target: Thyrotropin-releasing hormone receptor (Homo sapiens) (UniProt P34981); assay: qHTS assay to identify small molecule agonists of the thyrotropin-releasing hormone receptor (TRHR) signaling pathway (AID 1346891; calls by dose curve; further: potency means the concentration at half of the fitted maximal effect; on activation: series mostly up to about 58 µM)
# Outline: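 In 1536-format, 1500 TRHR-Hek293 cells per well grew 18 h, took up calcium dye for 2 h at 37 °C, received compound, and were read kinetically; 15-point titrations, triplicates.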
# [9] = Human pregnane X receptor (PXR) small molecule agonists, qHTS cell viability counter screen (AID 1346977); further: nearly all actives have a fitted effect of over 50% in size; further: potency means the concentration at half of the fitted maximal effect
# Outline: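 Readout is CellTiter-Fluor fluorescence from PXR-Luc HepG2 cells. Plated cells rested 5hr, then were treated with compounds for 24hr at 37C and 5% CO2, with reagent present during the last hour.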
# [10] = Caspase-3/7 induction in HepG2 cells by small molecules, qHTS assay (AID 1346978); further: nearly all actives have a fitted effect of over 15% in size
# Outline: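 Caspase-3/7 induction was measured by Caspase-Glo 3/7 luminescence (30 min, room temperature) after a 17 hr compound exposure of wild-type HepG2 cells seeded at 2,000 per well and pre-incubated 5 hr.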
# [11] = Caspase-3/7 induction in CHO-K1 cells by small molecules, qHTS cell viability counter screen (AID 1346979); further: nearly all actives have a fitted effect of over 35% in size
# Outline: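 To flag cytotoxic compounds, treated CHO-K1 wild-type cells were given CellTiter-Fluor at 16hr and read fluorescently after 1hr at 37C; the caspase-3/7 luminescence was measured in these same wells.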
# [12] = Caspase-3/7 induction in CHO-K1 cells by small molecules, qHTS assay (AID 1346980); further: nearly all actives have a fitted effect of over 15% in size
# Outline: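 Luminescent Caspase-Glo 3/7 read (30min, room temperature) quantified apoptosis induction. Cells were wild-type CHO-K1, treated with compound for 17hr at 37 C and 5% CO2.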
# [13] = Caspase-3/7 induction in HepG2 cells by small molecules, qHTS cell viability counter screen (AID 1346981); further: series mostly up to about 92 µM; nearly all actives have a fitted effect of over 30% in size
# Outline: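 Wild-type HepG2 cells (2,000/well) were allowed to settle for 5 hr at 37 C, 5% CO2, then dosed with compounds in DMSO by pin transfer. After 16 hr at 37 C, CellTiter-Fluor was added and fluorescence read 1 hr later.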
# [14] = target: Nuclear receptor subfamily 1 group I member 2 (Homo sapiens) (UniProt O75469); assay: Human pregnane X receptor (PXR) small molecule agonists, qHTS assay (AID 1346982); further: nearly all actives have a fitted effect of over 35% in size; further: potency means the concentration at half of the fitted maximal effect
# Outline: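 PXR-Luc HepG2 cells (CYP3A4 promoter-driven luciferase) were seeded in medium with 5% charcoal-stripped FBS, left 5 hr at 37 C, then exposed to compounds in DMSO for 24 hr. Luminescence was read after ONE-Glo addition.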
# [15] = target: Cytochrome P450 2D6 (Homo sapiens) (UniProt P10635); assay: Cytochrome P450 Family 2 Subfamily D Member 6 (CYP2D6) small molecule antagonists: luciferase reporter qHTS assay (AID 1671196); further: nearly all actives have a fitted effect of over 50% in size; further: potency means the concentration at half of the fitted maximal effect
# Outline: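 CYP2D6 enzyme–substrate mix was held with compound for 10 min at room temperature, then NADPH regeneration solution was added and the reaction ran 1 h at room temperature. Luciferin product was detected by luminescence after 20 min with detection reagent.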
# [16] = qHTS assay to identify small molecule agonists of the progesterone receptor (PR) signaling pathway - cell viability counter screen (AID 1346799; calls by dose curve; further: nearly all actives have a fitted effect of over 45% in size; further: potency means the concentration at half of the fitted maximal effect)
# Outline: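 Cytotoxicity in PR-bla HEK293T cells: 16 h compound, 37C; CellTiter-Glo added post-FRET read; luminescence after 30 min RT.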
# [17] = target: Nuclear receptor subfamily 1 group I member 2 (Rattus norvegicus) (UniProt Q9R1A7); assay: Rat pregnane X receptor (rPXR) activation by small molecules, qHTS assay (AID 1346983); conditions: rPXR luciferase reporter cells, One-Glo luminescence, 24 h; max activation: hits give high values; further: nearly all actives have a fitted effect of over 20% in size
# Outline: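 Luminescent readout (One-Glo luciferase, 30 min room temperature) followed 24 hr compound treatment at 37 C of rPXR cells plated 2,000 per well and preincubated 5hr; qHTS format with compounds delivered in DMSO.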
# [18] = target: Nuclear receptor subfamily 1 group I member 2 (Homo sapiens) (UniProt O75469); assay: Human pregnane X receptor (PXR) activation by small molecules, qHTS assay (AID 1346985); further: nearly all actives have a fitted effect of over 40% in size
# Outline: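 DPX-2 cells (HepG2 co-transfected with a PXR response element and a CYP3A4-promoter luciferase construct) were seeded at 2,000 per well, rested 5 hr at 37C, then exposed to DMSO-dissolved compounds for 24 hr. Activation was read as luciferase luminescence.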
# Nuclear receptor subfamily 1 group I member 2 (Homo sapiens), sequence (O75469 whole entry, looked up): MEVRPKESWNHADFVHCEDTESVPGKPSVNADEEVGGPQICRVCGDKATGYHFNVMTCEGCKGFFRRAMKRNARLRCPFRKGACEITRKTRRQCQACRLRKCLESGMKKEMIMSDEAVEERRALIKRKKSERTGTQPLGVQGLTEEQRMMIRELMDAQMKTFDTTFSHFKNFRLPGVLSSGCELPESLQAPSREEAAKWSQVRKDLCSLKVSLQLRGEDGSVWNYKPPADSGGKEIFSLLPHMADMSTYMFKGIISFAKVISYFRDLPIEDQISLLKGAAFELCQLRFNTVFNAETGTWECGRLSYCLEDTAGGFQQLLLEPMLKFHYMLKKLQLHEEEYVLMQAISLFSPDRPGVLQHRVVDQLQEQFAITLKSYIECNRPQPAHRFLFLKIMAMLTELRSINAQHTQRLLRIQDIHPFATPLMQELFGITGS
# Thyrotropin-releasing hormone receptor (Homo sapiens), sequence (P34981 whole entry, looked up): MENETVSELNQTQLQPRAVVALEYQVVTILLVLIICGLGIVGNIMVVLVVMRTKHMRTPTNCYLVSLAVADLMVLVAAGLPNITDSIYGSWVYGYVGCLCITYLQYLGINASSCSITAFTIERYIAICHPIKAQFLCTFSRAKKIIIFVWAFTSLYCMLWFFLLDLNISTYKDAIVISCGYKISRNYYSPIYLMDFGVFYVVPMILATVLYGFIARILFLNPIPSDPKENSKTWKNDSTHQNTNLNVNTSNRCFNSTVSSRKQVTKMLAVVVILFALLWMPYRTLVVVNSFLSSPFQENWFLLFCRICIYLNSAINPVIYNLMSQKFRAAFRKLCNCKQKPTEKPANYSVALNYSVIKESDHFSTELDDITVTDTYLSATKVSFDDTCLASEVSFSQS
# Progesterone receptor (Homo sapiens), sequence (P06401 whole entry, looked up): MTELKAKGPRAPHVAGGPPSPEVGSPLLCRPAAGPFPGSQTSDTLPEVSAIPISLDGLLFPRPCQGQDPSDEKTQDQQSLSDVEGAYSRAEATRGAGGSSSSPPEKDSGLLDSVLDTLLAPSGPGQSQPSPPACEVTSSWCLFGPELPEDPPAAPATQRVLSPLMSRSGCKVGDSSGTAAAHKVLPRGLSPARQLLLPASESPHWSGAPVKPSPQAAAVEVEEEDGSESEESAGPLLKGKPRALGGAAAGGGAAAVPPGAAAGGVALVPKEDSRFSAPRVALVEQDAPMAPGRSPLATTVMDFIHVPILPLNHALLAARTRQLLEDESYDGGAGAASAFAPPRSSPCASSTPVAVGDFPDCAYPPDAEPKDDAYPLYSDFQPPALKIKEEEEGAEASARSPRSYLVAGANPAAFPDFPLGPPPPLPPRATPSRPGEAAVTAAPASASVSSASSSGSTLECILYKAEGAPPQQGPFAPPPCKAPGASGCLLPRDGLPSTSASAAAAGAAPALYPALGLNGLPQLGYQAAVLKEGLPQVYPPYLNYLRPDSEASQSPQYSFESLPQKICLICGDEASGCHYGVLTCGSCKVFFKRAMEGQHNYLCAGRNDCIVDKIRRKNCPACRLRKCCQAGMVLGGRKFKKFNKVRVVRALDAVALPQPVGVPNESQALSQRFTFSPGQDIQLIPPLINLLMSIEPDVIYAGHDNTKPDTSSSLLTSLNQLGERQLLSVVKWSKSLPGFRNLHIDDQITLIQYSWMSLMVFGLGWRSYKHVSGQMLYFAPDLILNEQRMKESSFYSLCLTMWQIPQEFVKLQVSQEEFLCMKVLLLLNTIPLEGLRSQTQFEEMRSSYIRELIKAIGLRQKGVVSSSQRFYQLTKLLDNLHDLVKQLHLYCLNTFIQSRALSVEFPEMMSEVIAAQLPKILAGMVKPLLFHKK
# Cytochrome P450 2D6 (Homo sapiens), sequence (P10635 whole entry, looked up): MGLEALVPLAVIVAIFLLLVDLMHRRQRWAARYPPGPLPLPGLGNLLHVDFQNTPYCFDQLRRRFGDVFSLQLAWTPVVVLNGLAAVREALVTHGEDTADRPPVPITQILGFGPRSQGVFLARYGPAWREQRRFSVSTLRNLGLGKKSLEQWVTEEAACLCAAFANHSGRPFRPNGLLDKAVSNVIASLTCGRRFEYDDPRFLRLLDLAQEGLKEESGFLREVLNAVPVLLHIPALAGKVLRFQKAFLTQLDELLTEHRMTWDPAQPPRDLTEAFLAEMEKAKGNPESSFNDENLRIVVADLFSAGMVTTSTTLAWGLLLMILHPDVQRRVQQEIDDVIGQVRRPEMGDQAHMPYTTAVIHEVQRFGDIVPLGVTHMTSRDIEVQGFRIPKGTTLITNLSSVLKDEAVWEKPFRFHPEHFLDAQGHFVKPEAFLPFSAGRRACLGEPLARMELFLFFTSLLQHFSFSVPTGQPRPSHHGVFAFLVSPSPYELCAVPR
# Nuclear receptor subfamily 1 group I member 2 (Rattus norvegicus), sequence (Q9R1A7 whole entry, looked up): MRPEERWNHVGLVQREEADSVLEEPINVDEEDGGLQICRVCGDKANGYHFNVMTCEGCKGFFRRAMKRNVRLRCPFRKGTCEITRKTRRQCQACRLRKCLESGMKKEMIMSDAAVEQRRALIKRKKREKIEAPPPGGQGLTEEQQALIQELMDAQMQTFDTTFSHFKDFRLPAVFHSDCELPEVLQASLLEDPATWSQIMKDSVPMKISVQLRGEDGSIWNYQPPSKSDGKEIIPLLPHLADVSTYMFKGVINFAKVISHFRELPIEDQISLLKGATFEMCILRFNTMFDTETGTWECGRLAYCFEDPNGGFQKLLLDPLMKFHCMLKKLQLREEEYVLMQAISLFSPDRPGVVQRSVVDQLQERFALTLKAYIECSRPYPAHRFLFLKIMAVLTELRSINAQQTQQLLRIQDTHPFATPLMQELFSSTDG
SMILES,Potency [1],outcome [2],Potency [3],Potency [4],Potency [5],outcome [6],outcome [7],Potency [8],Potency [9],outcome [10],Potency [11],Potency [12],Potency [13],Potency [14],Potency [15],Potency [16],max activation [17] [%],Potency [18]
COc1ccc(OC)c(OC)c1,inactive,inactive,inactive,inactive,inactive,inactive,inactive,inactive,inactive,inactive,inactive,inactive,inactive,inactive,inactive,,,
NCCCOCCOCCOCCCN,inactive,inactive,,inactive,inactive,inactive,inactive,inactive,,inactive,,inactive,inactive,,20 µM (active),8.63 µM (active),,
O=C(O)Cn1c(C(=O)Nc2nc(-c3ccccc3Cl)cs2)cc2ccccc21,inactive,inactive,inactive,inactive,inactive,,inactive,3.79 µM (active),inactive,inactive,,inactive,inactive,26.6 µM (active),inactive,,-0.843,inactive
S=C(S)NCCNC(=S)S,inactive,inactive,inactive,inactive,inactive,,,,inactive,inactive,inactive,inactive,inactive,inactive,inactive,,,
CN(C)CCCOc1nn(Cc2ccccc2)c2ccccc12,inactive,inactive,,inactive,inactive,inactive,,inactive,26.6 µM (active),inactive,inactive,inactive,inactive,,,inactive,,
C=C(C)C(=O)OC(C)C,inactive,inactive,,inactive,inactive,inactive,,inactive,inactive,inactive,inactive,inactive,inactive,inactive,inactive,inactive,,
CCN(CC)C(C)CN1c2ccccc2Sc2ccccc21 (stereo not drawn),inactive,inactive,,inactive,inactive,inactive,,,inactive,inactive,inactive,inactive,inactive,inactive,30.9 µM (active),inactive,-0.328,inactive
CCCCCCCCCCCCCCCBr,inactive,inactive,inactive,inactive,inactive,,,,inactive,inactive,inactive,inactive,inactive,inactive,inactive,,,
Cc1cc(CC(=O)O)c(C)n1-c1ccc(Cl)cc1,inactive,inactive,inactive,inactive,inactive,inactive,inactive,inactive,inactive,inactive,inactive,,inactive,inactive,,inactive,0.177,inactive
Cc1cccc(Oc2ccccc2)c1,inactive,inactive,21.1 µM (active),inactive,inactive,,inactive,inactive,inactive,inactive,inactive,inactive,inactive,inactive,34.7 µM (active),,,
OCCC1CCCCN1 (stereo not drawn),inactive,inactive,inactive,inactive,inactive,inactive,,,inactive,inactive,,inactive,inactive,inactive,,inactive,,
C=CC(C)(CCC=C(C)C)OC(=O)c1ccccc1 (stereo not drawn),inactive,inactive,inactive,inactive,inactive,inactive,inactive,inactive,inactive,inactive,inactive,,,,inactive,inactive,,
CC(=O)c1c(C)c([N+](=O)[O-])c(C(C)(C)C)c([N+](=O)[O-])c1C,inactive,inactive,inactive,inactive,inactive,inactive,,,,inactive,inactive,,inactive,48.6 µM (active),inactive,,,
